# Results filed as inconclusive are left out. Activity calls are given as the source filed them. How the source made its calls, unless noted: active means hit-call score of the fitted dose curve at least 0.9, where 1 is the maximum; inactive means score below 0.9.
# What was measured:
# [1] = molecular target: human CYP19A1, CYP19A1 (gene 1588) (UniProt P11511); experiment: NVS_ADME_hCYP19A1: NovaScreen (NVS) CYP450-related Enzyme Activity (ADME) Assay for human CYP19A1 (AID 2283098; active means hit-call score of the fitted dose curve at least 0.9, where 1 is the maximum)
# human CYP19A1, CYP19A1 (gene 1588), sequence (P11511 whole entry, looked up): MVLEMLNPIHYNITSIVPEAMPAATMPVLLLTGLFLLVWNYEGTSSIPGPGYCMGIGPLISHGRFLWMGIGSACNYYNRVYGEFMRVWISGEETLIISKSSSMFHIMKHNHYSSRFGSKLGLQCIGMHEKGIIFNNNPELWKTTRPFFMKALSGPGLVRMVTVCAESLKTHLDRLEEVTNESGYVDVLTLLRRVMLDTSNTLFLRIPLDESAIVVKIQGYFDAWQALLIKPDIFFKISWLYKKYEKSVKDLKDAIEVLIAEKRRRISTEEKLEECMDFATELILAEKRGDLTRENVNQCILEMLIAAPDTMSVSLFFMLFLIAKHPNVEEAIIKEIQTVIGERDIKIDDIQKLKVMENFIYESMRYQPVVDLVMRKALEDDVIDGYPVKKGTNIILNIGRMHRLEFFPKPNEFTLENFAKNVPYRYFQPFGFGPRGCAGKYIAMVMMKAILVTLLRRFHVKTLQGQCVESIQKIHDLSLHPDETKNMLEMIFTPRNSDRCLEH
# In short: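 Primary testing was in duplicate at a single 10 uM concentration, with actives followed up in concentration-response series. Fluorescence read-out of recombinant enzyme activity at 0.5 h, cell-free. Acetonitrile was the negative-control baseline.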
# [2] = molecular target: AR (gene 367) (UniProt P10275); experiment: ACEA_AR_agonist_80hr: ACEA Biosciences xCELLigence Real-Time Cell Analysis on Androgen Receptor Agonism for Proliferation (AID 2283783; active means hit-call score of the fitted dose curve at least 0.9, where 1 is the maximum;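 further: hits increase impedance growth signal above DMSO baseline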)
# AR (gene 367), sequence (P10275 whole entry, looked up): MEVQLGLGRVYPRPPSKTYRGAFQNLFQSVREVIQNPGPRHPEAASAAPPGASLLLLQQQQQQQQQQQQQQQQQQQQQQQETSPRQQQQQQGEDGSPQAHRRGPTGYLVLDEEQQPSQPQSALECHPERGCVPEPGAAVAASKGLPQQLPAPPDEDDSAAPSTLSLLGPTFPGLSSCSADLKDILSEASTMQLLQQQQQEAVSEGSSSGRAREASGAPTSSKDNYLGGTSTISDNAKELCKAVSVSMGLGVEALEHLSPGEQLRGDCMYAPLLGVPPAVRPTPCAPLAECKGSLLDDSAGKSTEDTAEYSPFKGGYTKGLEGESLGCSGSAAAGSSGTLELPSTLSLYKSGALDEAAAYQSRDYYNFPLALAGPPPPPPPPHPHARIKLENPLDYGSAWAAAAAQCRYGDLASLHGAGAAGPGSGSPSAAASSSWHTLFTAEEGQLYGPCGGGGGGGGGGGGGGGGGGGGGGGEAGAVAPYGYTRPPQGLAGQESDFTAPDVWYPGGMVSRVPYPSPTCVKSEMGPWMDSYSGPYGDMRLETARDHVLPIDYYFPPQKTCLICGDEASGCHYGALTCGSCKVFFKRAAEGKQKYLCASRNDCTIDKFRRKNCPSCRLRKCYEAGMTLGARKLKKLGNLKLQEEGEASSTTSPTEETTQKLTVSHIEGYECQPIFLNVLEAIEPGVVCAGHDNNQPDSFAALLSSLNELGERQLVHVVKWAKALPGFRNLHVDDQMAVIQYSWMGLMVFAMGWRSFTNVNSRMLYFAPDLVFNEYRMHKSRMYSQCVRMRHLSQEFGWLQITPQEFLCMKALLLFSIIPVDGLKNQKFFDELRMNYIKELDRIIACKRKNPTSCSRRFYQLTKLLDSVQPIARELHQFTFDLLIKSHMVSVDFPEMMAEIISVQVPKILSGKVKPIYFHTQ
# In short: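 Eight concentrations, 1:4 serial dilution from a 100 uM final top, in biological duplicate. Impedance-based real-time growth of 22Rv1 cells after overnight baseline, recorded hourly and read at 80 hours. Controls: testosterone, MG132, assay media.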
# [3] = molecular target: Nucleoli Translocation, AR (gene 367) (UniProt P10275); experiment: UPITT_HCI_U2OS_AR_TIF2_Nucleoli_Antagonist: University of Pittsburgh U2OS Androgen Receptor-Transcriptional Intermediary Factor 2 (AR-TIF2) Antagonism High Content Imaging Assay for Nucleoli Translocation (AID 2283997; active means hit-call score of the fitted dose curve at least 0.9, where 1 is the maximum)
# Nucleoli Translocation, AR (gene 367), sequence (P10275 whole entry, looked up): as above
# In short: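 Antagonism is read as loss of nucleolar AR-RFP signal relative to DHT, imaged in U2OS cells also carrying GFP-TIF2. Compounds screened at 20 uM final, 0.2% DMSO; primary actives retested in triplicate.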
# [4] = CCTE_Shafer_MEA_dev_firing_rate_mean: CCTE's Neural Network Formation Assay for Mean Firing Rate, Shafer Lab (AID 2284031)
# In short: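 Read-out: spike count/recording length, averaged over active electrodes, then AUC across days 5, 7, 9, 12. Rat cortical cultures on MEA; continuous 12-day exposure, media and treatment renewed DIV 5, 9; DMSO baseline.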
# [5] = CCTE_Shafer_MEA_dev_per_burst_spike_percent: CCTE's Neural Network Formation Assay for Percent of Spikes in a Burst, Shafer Lab (AID 2284032)
# In short: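 Value is trapezoidal AUC over recordings on days 5, 7, 9 and 12 of the well-mean fraction of spikes falling in single-electrode bursts; rat cortical cultures exposed continuously from plating, treatment renewed DIV 5 and 9, fitted downward against DMSO.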
# [6] = CCTE_Shafer_MEA_dev_active_electrodes_number: CCTE's Neural Network Formation Assay for Number of Active Electrodes, Shafer Lab (AID 2284040; active means hit-call score of the fitted dose curve at least 0.9, where 1 is the maximum)
# In short: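 Developing rat cortical networks on MEAs, exposed DIV 0–12. Value is the AUC of active-electrode counts (≥5 spikes/min) from days 5, 7, 9, 12, relative to DMSO.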
# [7] = CCTE_Shafer_MEA_dev_burst_rate: CCTE's Neural Network Formation Assay for Burst Rate, Shafer Lab (AID 2284042)
# In short: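 Developmental network assay measuring how 12-day exposure of rat cortical neuron cultures alters bursting on extracellular MEA recordings. Values are AUC of well-mean burst rate across four recording days, relative to DMSO vehicle.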
# [8] = CCTE_Shafer_MEA_dev_per_burst_interspike_interval: CCTE's Neural Network Formation Assay for Burst Interspike Interval, Shafer Lab (AID 2284044)
# In short: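 Spontaneous activity of maturing rat cortical networks is recorded on DIV 5, 7, 9 and 12 under chronic compound exposure beginning at plating. Endpoint: burst interspike interval well-mean, collapsed into trapezoidal AUC and fitted in the negative direction relative to DMSO.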
# [9] = CCTE_Shafer_MEA_dev_burst_duration_mean: CCTE's Neural Network Formation Assay for Mean Burst Duration, Shafer Lab (AID 2284045);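 on AC50: curve fitted for loss meaning shorter burst duration than DMSO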
# In short: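 Mean single-electrode burst duration (first to last spike), averaged over bursting electrodes per well, then integrated as area-under-curve across recordings at days 5, 7, 9 and 12. Rat cortical cultures on MEAs, compound present from plating, refreshed at feeds.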
# [10] = CCTE_Shafer_MEA_dev_interburst_interval_mean: CCTE's Neural Network Formation Assay for Mean Interburst Interval, Shafer Lab (AID 2284046);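 further: well-mean interburst interval of bursting electrodes as AUC over four recording days; curve fitted for decrease in interburst interval relative to DMSO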
# In short: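 Network formation assay in primary rat cortical cultures, exposed from DIV 0 to 12. Mean interburst interval per well, integrated as AUC over four recordings.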
# [11] = CCTE_Shafer_MEA_dev_inter_network_spike_interval_mean: CCTE's Neural Network Formation Assay for Mean Inter-network Spike Interval, Shafer Lab (AID 2284047)
# In short: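 Compound was given at plating to primary rat cortical neurons and renewed with full medium changes on DIV 5 and 9. Extracellular activity was recorded on days 5, 7, 9, 12; AUC values were fitted for loss relative to DMSO control.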
# [12] = CCTE_Shafer_MEA_dev_network_spike_number: CCTE's Neural Network Formation Assay for Number of Network Spikes, Shafer Lab (AID 2284048);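 further: synchronized bursts across electrodes counted on days 5 7 9 12 and integrated as AUC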
# In short: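 Number of network spikes (coordinated firing across electrodes) recorded on days 5, 7, 9 and 12 and summarised as area under the curve. Rat cortical cultures on MEA, continuous compound exposure with full medium/treatment exchange at DIV 5 and 9.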
# [13] = CCTE_Shafer_MEA_dev_spike_duration_mean: CCTE's Neural Network Formation Assay for Mean Spike Duration, Shafer Lab (AID 2284051);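 further: mean network spike duration pooled as area under curve over DIV 5 to 12 recordings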
# In short: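 With DMSO as baseline, loss of mean network spike duration was scored from extracellular recordings of rat cortical neurons on MEA plates. Exposure spanned plating to DIV 12; the four recording days were collapsed into one AUC value.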
# [14] = CCTE_Shafer_MEA_dev_network_spike_duration_std: CCTE's Neural Network Formation Assay for Standard Deviation of Network Spike Duration, Shafer Lab (AID 2284052);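 further: hits are decreases in network spike duration SD versus DMSO vehicle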
# In short: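 Developing networks of rat cortical neurons were exposed over twelve days in vitro on 48-well MEA plates. Trapezoidal AUC of recordings (DIV 5–12) was analysed for signal loss relative to DMSO vehicle.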
# [15] = CCTE_Shafer_MEA_dev_per_network_spike_spike_number_mean: CCTE's Neural Network Formation Assay for Mean Number of Spikes in a Network Spike, Shafer Lab (AID 2284053)
# In short: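 First, rat cortical cells (1.5 x 10^5/well) were seeded onto MEA wells; second, dosing began at plating and was refreshed on DIV 5 and 9; finally, network-spike spike counts across DIV 5–12 were summarized as AUC.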
# [16] = CCTE_Shafer_MEA_dev_per_network_spike_spike_percent: CCTE's Neural Network Formation Assay for Percent of Spikes in a Network Spike, Shafer Lab (AID 2284054)
# In short: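 Metric: fraction of spikes falling in a 0.05 s window at network-spike peaks. Recordings were made on days 5, 7, 9 and 12 and collapsed by trapezoidal AUC. Cultures were rat cortical neurons on MEA plates, dosed continuously from plating, re-dosed at media changes.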
# [17] = STM_H9_OrnCyssISnorm_ratio: Stemina devTOX quickPredict H9 human embryonic stem cell (hESC)-based Assay for Ornithine (ORN):Cystine (CYSS) Ratio (AID 2283714; active means hit-call score of the fitted dose curve at least 0.9, where 1 is the maximum)
# In short: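 Ratio of internal-standard-normalized ornithine to cystine, measured by UPLC-HRMS in spent media from the last 24 h. H9 cells kept pluripotent, dosed 72 h with daily media and compound renewal; DMSO 0.1% serves as baseline.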
# [18] = STM_H9_NormalizedViability: Cytotoxicity Assessment at 120 hours in the Stemina devTOX quickPredict H9 human embryonic stem cell (hESC)-based Assay (AID 2283784; active means hit-call score of the fitted dose curve at least 0.9, where 1 is the maximum)
# In short: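 CellTiter-Fluor RFU, background-subtracted, expressed relative to 0.1% DMSO neutral control by plate. Pluripotent H9 cells; treatment with daily re-dosing. Plates carried 1uM methotrexate (positive) and 5 nM methotrexate (negative) references.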
# [19] = molecular target: human Dopamine Transporter (DAT), SLC6A3 (gene 6531) (UniProt Q01959); experiment: NVS_TR_hDAT: NovaScreen (NVS) Transporter Assay for human Dopamine Transporter (DAT) (AID 2283374; active means hit-call score of the fitted dose curve at least 0.9, where 1 is the maximum;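 further: activity means loss of bound radioligand signal relative to DMSO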)
# human Dopamine Transporter (DAT), SLC6A3 (gene 6531), sequence (Q01959 whole entry, looked up): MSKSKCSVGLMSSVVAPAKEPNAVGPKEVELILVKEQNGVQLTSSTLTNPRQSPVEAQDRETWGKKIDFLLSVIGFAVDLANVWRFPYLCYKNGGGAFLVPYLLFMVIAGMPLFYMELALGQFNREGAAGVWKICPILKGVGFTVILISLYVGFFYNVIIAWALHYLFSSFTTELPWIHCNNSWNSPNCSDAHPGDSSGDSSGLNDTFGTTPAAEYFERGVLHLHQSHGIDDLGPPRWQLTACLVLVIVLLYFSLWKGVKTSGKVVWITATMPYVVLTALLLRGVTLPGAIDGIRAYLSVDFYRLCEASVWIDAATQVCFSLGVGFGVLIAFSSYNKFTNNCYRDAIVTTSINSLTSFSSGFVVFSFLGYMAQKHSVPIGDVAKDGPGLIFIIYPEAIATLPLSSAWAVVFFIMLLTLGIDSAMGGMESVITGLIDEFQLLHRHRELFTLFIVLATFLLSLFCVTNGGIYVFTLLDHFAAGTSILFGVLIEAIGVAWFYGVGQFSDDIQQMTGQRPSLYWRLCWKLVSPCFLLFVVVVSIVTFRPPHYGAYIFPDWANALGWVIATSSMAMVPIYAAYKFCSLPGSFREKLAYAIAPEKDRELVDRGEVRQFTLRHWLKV
# In short: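 Duplicate single-point screening at 25 uM preceded concentration-series follow-up of actives. Binding was measured by competitive displacement of a radioligand from DAT protein, filter-counted by scintillation 1 h after dosing. Decrease relative to DMSO taken as activity.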
# [20] = molecular target: Sodium channel protein type 1 subunit alpha (Rattus norvegicus) (UniProt P04774); experiment: NVS_IC_rNaCh_site2: NovaScreen (NVS) Ion Channel Assay for rat Sodium Channel, Site 2 (NaCh) (AID 2283322; active means hit-call score of the fitted dose curve at least 0.9, where 1 is the maximum;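 further: hit means loss of radioligand binding signal relative to DMSO so AC50 marks displacement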)
# In short: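 Initial duplicate single-point testing at 25 uM, followed by concentration-response runs for actives. Binding of radioligand to rat forebrain membranes quantified after 1 h via filter-based radiodetection.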
smiles,measurement,setting,value
CC1=NN(c2cc(Cl)c(S(=O)(=O)O)cc2Cl)C(=O)C1N=Nc1ccc(S(=O)(=O)O)cc1 (centres undefined),outcome,[1],inactive
CO[Si](CCCNCCN)(OC)OC,outcome,[2],inactive
O=C(c1ccccc1)c1ccccc1O,outcome,[3],inactive
Cc1cc(C)c(S(=O)(=O)O)cc1N=Nc1cc(S(=O)(=O)O)c2ccccc2c1O,outcome,[2],inactive
same,outcome,[3],inactive
CC1(C)S[C@@H]2[C@H](NC(=O)[C@H](N)c3ccccc3)C(=O)N2[C@H]1C(=O)O,outcome,[4],inactive
same,outcome,[5],inactive
same,outcome,[6],inactive
same,outcome,[7],inactive
same,outcome,[8],inactive
same,AC50,[9],22.6 µM (active)
same,outcome,[10],inactive
same,outcome,[11],inactive
same,outcome,[12],inactive
same,outcome,[13],inactive
same,outcome,[14],inactive
same,outcome,[15],inactive
same,outcome,[16],inactive
CN(C)Cc1cc(C(C)(C)C)c(O)c(C(C)(C)C)c1,outcome,[17],inactive
same,outcome,[18],inactive
CC[N+](CC)(CC(=O)Nc1c(C)cccc1C)Cc1ccccc1 (tested in a mixture with another compound),outcome,[17],inactive
same,outcome,[18],inactive
CCC(C)NC(N)=O (centres undefined),AC50,[19],26.9 µM (active)
CCCCCC[C@@H](O)C/C=C\CCCCCCCC(=O)O,AC50,[17],30.9 µM (active)
same,outcome,[18],inactive
O=C(OCc1ccccc1)c1ccccc1,outcome,[1],inactive
CC[N+](CC)(CC(=O)Nc1c(C)cccc1C)Cc1ccccc1,AC50,[20],3.49 µM (active)
O=C(C(=O)c1ccccc1)c1ccccc1,outcome,[20],inactive
same,AC50,[19],1.07 µM (active)
CN(C)CCC(c1ccc(Cl)cc1)c1ccccn1 (centres undefined),AC50,[20],3.21 µM (active)
same,AC50,[19],2.54 µM (active)
same,outcome,[4],inactive
same,outcome,[5],inactive
same,outcome,[6],inactive
same,outcome,[7],inactive
same,outcome,[8],inactive
same,outcome,[9],inactive
same,outcome,[10],inactive
same,outcome,[11],inactive
same,outcome,[12],inactive
same,outcome,[13],inactive
same,outcome,[14],inactive
same,outcome,[15],inactive
same,outcome,[16],inactive

# Reference: PubChem BioAssay (EPA / NIEHS)
